Source: publication PMC7862700, “An all-to-all approach to the identification of sequence-specific readers for epigenetic DNA modifications on cytosine”

What was measured:
Test in all cases: DAPPL (digital affinity profiling via proximity ligation, sequencing); 10 mM Tris-HCl pH 7.5, 50 mM NaCl, 1 mM DTT, 4% glycerol, room temperature, 30 min; GST-TFs on glutathione beads, 16-mer random dsDNA library, 0.1% formaldehyde crosslink after washing; high values mean tight binding
FLI1 = biological target: T1, FLI1 (Homo sapiens, UniProt Q01543 1-452); settings: protein: recombinant; tags: N-terminal GST; dsDNA, one strand shown
T1 sequence: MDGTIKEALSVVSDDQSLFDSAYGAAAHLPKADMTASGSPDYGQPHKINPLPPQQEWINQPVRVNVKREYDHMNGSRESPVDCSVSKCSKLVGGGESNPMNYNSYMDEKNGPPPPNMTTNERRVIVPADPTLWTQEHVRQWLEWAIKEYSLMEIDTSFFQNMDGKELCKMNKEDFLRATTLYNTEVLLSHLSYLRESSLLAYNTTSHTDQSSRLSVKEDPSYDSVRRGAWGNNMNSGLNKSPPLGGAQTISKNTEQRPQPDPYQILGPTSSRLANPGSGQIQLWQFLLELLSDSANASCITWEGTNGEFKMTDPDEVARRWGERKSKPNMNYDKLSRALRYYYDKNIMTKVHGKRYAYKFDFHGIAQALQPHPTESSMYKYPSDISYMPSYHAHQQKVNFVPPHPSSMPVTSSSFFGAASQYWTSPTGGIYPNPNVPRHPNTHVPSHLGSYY
Method in brief: (§1)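 GST fusions of human transcription factors were expressed in yeast and captured with glutathione beads. Once given DNA barcodes and pooled alongside a tag-only sample, they were incubated for 30 min at room temperature with 200 nmole of a random double-stranded 16-mer DNA library in Tris/NaCl/DTT/glycerol buffer, then washed, crosslinked (0.1% formaldehyde), proximity-ligated, PCR-amplified and sequenced on an Illumina NextSeq500. The binding signal of each hexamer is its read frequency for a factor divided by its frequency for the tag-only sample.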

ELK1 = biological target: T2, ELK1 (Homo sapiens, UniProt P19419 1-428); settings: protein: recombinant; tags: N-terminal GST; dsDNA, one strand shown
T2 sequence: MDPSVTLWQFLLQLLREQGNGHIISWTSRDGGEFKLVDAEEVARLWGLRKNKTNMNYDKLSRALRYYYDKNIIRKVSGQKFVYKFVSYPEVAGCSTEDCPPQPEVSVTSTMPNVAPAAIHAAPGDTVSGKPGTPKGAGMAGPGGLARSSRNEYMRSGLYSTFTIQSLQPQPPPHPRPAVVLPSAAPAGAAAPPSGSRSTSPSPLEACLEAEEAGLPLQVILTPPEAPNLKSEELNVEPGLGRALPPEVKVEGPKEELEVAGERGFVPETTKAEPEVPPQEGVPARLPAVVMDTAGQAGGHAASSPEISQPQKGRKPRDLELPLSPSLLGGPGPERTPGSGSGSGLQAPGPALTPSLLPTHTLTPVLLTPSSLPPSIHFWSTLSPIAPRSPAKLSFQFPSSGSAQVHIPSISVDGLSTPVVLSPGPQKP
Method in brief: as §1

GABPA = biological target: T3, GABPA (Homo sapiens, UniProt Q06546 1-454); settings: protein: recombinant; tags: N-terminal GST; dsDNA, one strand shown
T3 sequence: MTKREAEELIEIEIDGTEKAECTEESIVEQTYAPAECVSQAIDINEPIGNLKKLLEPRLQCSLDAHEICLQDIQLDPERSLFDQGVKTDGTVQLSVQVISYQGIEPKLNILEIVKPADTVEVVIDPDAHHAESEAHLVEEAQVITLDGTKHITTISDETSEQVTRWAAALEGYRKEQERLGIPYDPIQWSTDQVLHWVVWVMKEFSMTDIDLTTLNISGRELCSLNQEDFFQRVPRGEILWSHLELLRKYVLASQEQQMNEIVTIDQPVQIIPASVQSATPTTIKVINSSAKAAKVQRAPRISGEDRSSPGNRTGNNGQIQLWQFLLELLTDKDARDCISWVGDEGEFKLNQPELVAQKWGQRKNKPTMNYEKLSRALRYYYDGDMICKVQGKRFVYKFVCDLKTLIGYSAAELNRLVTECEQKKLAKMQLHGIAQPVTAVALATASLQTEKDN
Method in brief: as §1

ERG = biological target: T4, ERG (Homo sapiens, UniProt P11308 1-479); settings: protein: recombinant; tags: N-terminal GST; dsDNA, one strand shown
T4 sequence: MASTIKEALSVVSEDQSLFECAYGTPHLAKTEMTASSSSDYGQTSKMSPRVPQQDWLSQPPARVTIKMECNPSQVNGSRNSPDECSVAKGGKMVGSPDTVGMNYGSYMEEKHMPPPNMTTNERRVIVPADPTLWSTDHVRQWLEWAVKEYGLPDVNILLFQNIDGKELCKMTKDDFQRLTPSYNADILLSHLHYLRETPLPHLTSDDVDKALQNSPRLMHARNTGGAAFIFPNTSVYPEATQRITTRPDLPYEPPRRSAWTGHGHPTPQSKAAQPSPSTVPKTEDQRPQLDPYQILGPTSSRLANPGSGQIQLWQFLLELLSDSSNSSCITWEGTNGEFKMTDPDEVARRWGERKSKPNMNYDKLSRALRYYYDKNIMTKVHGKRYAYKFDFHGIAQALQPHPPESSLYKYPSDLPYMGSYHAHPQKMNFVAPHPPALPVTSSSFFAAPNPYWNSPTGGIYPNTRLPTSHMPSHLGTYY
Method in brief: as §1

ELF1 = ELF1 (Homo sapiens, UniProt P32519 1-619); settings: protein: recombinant; tags: N-terminal GST; dsDNA, one strand shown
ELF1, sequence (P32519 whole entry): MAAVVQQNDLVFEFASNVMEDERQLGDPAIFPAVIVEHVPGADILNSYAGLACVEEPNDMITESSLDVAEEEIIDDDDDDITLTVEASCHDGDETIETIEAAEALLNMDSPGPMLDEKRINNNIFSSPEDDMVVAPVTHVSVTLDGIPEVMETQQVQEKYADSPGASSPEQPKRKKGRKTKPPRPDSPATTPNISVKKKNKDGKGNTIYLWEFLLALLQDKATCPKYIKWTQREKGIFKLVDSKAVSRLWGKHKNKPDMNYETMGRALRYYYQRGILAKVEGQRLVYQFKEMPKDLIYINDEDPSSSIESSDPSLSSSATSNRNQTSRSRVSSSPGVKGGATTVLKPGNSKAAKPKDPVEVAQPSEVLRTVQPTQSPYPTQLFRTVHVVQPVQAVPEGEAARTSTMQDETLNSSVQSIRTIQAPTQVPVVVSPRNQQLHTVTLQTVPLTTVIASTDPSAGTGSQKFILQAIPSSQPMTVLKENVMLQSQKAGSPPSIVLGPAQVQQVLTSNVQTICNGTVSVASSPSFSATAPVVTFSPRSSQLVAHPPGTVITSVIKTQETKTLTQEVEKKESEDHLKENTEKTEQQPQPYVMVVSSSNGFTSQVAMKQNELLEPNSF
Method in brief: as §1

EHF = biological target: T5, EHF (Homo sapiens, UniProt Q9NZC4 1-300); settings: protein: recombinant; tags: N-terminal GST; dsDNA, one strand shown
T5 sequence: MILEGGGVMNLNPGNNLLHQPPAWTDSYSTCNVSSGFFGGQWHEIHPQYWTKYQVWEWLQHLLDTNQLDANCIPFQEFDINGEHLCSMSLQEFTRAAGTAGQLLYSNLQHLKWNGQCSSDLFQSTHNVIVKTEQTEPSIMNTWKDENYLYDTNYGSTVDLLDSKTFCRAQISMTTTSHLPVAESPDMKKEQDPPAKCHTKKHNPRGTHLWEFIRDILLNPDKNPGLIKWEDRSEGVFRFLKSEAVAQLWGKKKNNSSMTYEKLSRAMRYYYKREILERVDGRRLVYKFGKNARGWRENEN
Method in brief: as §1

SPI1 = SPI1 (Homo sapiens, UniProt P17947 1-270); settings: protein: recombinant; tags: N-terminal GST; dsDNA, one strand shown
Method in brief: as §1

SPIB = SPIB (Homo sapiens, UniProt Q01892 1-262); settings: protein: recombinant; tags: N-terminal GST; dsDNA, one strand shown
SPIB, sequence (Q01892 whole entry): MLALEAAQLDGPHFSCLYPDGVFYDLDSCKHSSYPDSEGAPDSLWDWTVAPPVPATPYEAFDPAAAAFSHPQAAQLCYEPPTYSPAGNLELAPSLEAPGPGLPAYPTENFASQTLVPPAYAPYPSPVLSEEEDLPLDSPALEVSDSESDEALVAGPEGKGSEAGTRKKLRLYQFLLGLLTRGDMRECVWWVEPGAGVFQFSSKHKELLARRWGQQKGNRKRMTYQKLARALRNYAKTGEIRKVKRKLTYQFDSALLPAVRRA
Method in brief: as §1

ELK3 = biological target: T6, ELK3 (Homo sapiens, UniProt P41970 1-407); settings: protein: recombinant; tags: N-terminal GST; dsDNA, one strand shown
T6 sequence: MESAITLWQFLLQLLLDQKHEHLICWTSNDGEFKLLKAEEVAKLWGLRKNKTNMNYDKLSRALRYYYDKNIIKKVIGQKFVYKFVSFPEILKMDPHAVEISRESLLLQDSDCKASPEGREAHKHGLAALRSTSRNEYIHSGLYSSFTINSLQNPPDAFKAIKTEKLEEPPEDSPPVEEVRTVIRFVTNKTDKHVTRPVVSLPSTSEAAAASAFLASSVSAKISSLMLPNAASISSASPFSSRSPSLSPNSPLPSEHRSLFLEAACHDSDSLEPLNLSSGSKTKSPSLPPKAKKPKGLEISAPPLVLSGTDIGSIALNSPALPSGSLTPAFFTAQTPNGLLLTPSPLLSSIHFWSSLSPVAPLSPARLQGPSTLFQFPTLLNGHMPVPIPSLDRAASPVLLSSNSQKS
Method in brief: as §1

FEV = biological target: T7, FEV (Homo sapiens, UniProt Q99581 1-238); settings: protein: recombinant; tags: N-terminal GST; dsDNA, one strand shown
T7 sequence: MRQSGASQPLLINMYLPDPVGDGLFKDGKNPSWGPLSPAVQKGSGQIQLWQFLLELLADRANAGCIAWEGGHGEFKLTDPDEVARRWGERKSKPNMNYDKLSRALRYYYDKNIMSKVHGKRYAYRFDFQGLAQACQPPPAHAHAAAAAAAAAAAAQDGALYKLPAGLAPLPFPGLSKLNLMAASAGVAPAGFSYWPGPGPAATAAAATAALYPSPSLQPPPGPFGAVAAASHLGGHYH
Method in brief: as §1

ETV5 = ETV5 (Homo sapiens, UniProt P41161 1-510); settings: protein: recombinant; tags: N-terminal GST; dsDNA, one strand shown
ETV5, sequence (P41161 whole entry): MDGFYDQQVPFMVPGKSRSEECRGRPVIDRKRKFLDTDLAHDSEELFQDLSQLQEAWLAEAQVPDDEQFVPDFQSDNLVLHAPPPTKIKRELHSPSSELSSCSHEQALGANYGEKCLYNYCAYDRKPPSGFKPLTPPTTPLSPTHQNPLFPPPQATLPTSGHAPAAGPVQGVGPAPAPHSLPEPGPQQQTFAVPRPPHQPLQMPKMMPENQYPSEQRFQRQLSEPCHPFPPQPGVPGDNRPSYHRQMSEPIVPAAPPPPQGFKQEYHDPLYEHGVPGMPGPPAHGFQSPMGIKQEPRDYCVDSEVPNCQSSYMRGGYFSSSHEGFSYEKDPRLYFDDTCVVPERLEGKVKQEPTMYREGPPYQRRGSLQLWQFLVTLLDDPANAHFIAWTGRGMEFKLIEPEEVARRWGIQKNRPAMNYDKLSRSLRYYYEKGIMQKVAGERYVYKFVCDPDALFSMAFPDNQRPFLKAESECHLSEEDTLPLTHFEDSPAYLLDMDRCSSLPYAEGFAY
Method in brief: as §1

HSF1 = HSF1 (Homo sapiens, UniProt Q00613 1-529); settings: protein: recombinant; tags: N-terminal GST; chain copies: 3; dsDNA, one strand shown
HSF1, sequence (Q00613 whole entry): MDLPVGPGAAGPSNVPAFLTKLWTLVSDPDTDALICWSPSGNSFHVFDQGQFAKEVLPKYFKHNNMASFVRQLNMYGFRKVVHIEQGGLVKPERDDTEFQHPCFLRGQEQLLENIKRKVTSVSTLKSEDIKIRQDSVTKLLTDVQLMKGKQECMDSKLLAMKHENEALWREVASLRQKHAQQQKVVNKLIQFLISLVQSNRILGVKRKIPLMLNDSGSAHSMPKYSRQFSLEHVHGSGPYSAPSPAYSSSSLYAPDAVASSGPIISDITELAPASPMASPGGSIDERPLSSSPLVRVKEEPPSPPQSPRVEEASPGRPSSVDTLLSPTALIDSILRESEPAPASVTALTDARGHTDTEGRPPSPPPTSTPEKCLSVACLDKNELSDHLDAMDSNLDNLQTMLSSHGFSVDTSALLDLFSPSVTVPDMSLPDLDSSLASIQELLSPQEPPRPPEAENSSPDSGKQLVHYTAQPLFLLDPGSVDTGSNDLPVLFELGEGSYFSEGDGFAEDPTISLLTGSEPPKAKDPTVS
Method in brief: as §1

SPIC = biological target: T8, SPIC (Homo sapiens, UniProt Q8N5J4 1-248); settings: protein: recombinant; tags: N-terminal GST; dsDNA, one strand shown
T8 sequence: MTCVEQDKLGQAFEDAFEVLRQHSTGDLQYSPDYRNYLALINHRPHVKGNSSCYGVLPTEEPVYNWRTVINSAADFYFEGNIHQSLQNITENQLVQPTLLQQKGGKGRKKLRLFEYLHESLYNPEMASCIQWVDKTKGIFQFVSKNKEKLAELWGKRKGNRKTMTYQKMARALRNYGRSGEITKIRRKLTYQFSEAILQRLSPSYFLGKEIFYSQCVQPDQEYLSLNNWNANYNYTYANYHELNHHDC
Method in brief: as §1

ELF4 = ELF4 (Homo sapiens, UniProt Q99607 1-663); settings: protein: recombinant; tags: N-terminal GST; dsDNA, one strand shown
ELF4, sequence (Q99607 whole entry): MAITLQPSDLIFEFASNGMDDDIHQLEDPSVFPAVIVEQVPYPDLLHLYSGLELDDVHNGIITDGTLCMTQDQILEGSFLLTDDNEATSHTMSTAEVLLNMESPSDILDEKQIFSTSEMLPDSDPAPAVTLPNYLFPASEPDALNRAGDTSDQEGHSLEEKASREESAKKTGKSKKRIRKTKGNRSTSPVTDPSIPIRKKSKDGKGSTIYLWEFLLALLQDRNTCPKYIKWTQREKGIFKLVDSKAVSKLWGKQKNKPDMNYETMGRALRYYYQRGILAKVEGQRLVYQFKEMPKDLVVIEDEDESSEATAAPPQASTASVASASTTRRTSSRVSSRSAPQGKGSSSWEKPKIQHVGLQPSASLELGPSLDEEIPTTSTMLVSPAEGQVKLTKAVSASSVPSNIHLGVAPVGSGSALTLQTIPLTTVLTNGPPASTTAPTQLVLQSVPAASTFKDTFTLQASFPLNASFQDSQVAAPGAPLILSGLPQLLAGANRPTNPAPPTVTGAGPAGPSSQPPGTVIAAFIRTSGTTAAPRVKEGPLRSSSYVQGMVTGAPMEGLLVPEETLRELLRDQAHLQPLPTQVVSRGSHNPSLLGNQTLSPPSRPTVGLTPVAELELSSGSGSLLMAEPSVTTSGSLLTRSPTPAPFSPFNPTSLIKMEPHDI
Method in brief: as §1

ELK4 = biological target: T9, ELK4 (Homo sapiens, UniProt P28324-2 1-405); settings: protein: recombinant; tags: N-terminal GST; dsDNA, one strand shown
T9 sequence: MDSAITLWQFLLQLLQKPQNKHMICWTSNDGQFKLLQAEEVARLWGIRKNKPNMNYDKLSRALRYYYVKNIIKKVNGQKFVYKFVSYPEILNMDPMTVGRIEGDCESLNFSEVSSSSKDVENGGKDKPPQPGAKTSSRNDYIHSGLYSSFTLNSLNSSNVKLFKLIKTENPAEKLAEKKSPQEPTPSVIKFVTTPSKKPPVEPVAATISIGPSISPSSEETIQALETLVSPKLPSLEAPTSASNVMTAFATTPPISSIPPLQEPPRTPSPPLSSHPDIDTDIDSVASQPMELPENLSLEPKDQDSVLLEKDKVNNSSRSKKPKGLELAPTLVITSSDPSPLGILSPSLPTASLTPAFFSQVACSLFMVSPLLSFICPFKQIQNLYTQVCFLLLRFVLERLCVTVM
Method in brief: as §1

ETV2 = biological target: T10, ETV2 (Homo sapiens, UniProt O00321 1-342); settings: protein: recombinant; tags: N-terminal GST; dsDNA, one strand shown
T10 sequence: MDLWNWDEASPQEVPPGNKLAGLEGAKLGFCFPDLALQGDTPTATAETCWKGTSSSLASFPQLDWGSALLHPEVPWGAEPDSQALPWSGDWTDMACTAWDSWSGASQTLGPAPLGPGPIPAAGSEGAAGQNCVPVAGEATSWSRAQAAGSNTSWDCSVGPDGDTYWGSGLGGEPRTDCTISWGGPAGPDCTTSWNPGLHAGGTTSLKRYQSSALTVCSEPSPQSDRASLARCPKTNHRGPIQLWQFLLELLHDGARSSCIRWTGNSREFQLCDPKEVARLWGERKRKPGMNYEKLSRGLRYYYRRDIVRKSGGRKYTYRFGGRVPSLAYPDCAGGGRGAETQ
Method in brief: as §1

ELF3 = biological target: T11, ELF3 (Homo sapiens, UniProt P78545 1-371); settings: protein: recombinant; tags: N-terminal GST; dsDNA, one strand shown
T11 sequence: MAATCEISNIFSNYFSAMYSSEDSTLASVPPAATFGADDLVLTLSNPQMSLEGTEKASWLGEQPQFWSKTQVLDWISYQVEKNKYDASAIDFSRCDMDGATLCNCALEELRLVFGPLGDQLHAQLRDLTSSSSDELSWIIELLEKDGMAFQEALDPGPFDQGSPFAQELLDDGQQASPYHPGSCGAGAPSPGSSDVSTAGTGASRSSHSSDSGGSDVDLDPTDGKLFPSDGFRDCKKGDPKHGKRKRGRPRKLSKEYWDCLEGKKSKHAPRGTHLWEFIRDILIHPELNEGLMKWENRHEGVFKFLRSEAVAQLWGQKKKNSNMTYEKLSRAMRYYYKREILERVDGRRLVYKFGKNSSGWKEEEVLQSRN
Method in brief: as §1

CRX = CRX (Homo sapiens, UniProt O43186 1-299); settings: protein: recombinant; tags: N-terminal GST; dsDNA, one strand shown
CRX, sequence (O43186 whole entry): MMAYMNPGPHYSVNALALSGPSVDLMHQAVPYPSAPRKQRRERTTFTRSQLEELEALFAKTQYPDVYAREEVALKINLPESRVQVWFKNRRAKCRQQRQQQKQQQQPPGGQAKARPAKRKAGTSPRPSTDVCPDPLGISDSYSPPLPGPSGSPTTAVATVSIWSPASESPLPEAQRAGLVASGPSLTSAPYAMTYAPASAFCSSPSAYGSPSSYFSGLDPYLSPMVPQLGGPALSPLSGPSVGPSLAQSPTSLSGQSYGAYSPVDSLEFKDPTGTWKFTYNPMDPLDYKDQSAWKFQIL
Method in brief: as §1

ETV1 = ETV1 (Homo sapiens, UniProt P50549 1-477); settings: protein: recombinant; tags: N-terminal GST; dsDNA, one strand shown
ETV1, sequence (P50549 whole entry): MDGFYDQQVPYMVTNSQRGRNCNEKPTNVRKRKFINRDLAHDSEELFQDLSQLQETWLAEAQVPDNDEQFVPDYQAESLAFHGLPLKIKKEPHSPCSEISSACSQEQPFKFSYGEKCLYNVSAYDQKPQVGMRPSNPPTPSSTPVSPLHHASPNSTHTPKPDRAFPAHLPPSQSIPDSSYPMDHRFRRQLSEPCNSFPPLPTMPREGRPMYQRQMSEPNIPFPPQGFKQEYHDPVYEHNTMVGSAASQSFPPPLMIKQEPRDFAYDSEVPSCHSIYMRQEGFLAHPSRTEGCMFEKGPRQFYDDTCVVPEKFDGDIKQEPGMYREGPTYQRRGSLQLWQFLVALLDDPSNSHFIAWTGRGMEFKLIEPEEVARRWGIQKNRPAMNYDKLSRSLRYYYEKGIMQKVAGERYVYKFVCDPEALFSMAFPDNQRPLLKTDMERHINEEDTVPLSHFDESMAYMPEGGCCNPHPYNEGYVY
Method in brief: as §1

## TTGTTC
FLI1
  binding signal: 1.5 fold enrichment (6-mer frequency, TF over GST control)
ELK1
  binding signal: 1.41 fold enrichment (6-mer frequency, TF over GST control)
GABPA
  binding signal: 1.53 fold enrichment (6-mer frequency, TF over GST control)
ERG
  binding signal: 1.34 fold enrichment (6-mer frequency, TF over GST control)
ELF1
  binding signal: 1.44 fold enrichment (6-mer frequency, TF over GST control)
EHF
  binding signal: 1.64 fold enrichment (6-mer frequency, TF over GST control)
SPI1
  binding signal: 1.51 fold enrichment (6-mer frequency, TF over GST control)
SPIB
  binding signal: 1.57 fold enrichment (6-mer frequency, TF over GST control)
ELK3
  binding signal: 1.39 fold enrichment (6-mer frequency, TF over GST control)
FEV
  binding signal: 1.43 fold enrichment (6-mer frequency, TF over GST control)
ETV5
  binding signal: 1.48 fold enrichment (6-mer frequency, TF over GST control)
HSF1
  binding signal: 1.89 fold enrichment (6-mer frequency, TF over GST control)
SPIC
  binding signal: 1.48 fold enrichment (6-mer frequency, TF over GST control)
ELF4
  binding signal: 1.37 fold enrichment (6-mer frequency, TF over GST control)
ELK4
  binding signal: 1.48 fold enrichment (6-mer frequency, TF over GST control)
ETV2
  binding signal: 1.48 fold enrichment (6-mer frequency, TF over GST control)
ELF3
  binding signal: 1.33 fold enrichment (6-mer frequency, TF over GST control)
CRX
  binding signal: 1.43 fold enrichment (6-mer frequency, TF over GST control)
ETV1
  binding signal: 1.49 fold enrichment (6-mer frequency, TF over GST control)
